Results filed as inconclusive are left out. Activity calls are given as the source filed them. How the source made its calls, unless noted: active means hit-call score of the fitted dose curve at least 0.9, where 1 is the maximum; inactive means score below 0.9.
Assays:
[1] = read-out: Monokine induced gamma interferon (MIG), CXCL9 (gene 4283); experiment: BSK_3C_MIG: BioMAP Diversity Plus: 3C Assay for Monokine induced gamma interferon (MIG) Biomarker Activity (AID 2283021); conditions: primary human endothelial cells (HUVEC); actives raise or lower the signal;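 on AC50: MIG protein level measured by immunoassay in the treated endothelial cultures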
How it was run: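 ELISA measurement of MIG in human umbilical vein endothelial cells 24 h after treatment. Cytotoxicity tracked by SRB staining in parallel cultures; gain or loss of signal fitted relative to DMSO.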

[2] = molecular target: human Vitamin D Receptor (VDR), VDR (gene 7421) (UniProt P11473); experiment: ATG_VDR_TRANS: Attagene TRANS-FACTORIAL HepG2 Assay for human Vitamin D Receptor (VDR) (AID 2283022; active means hit-call score of the fitted dose curve at least 0.9, where 1 is the maximum)
How it was run: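 Steps: transfect HepG2 with GAL4-UAS-driven reporter constructs; dose compounds 24 h; isolate RNA, reverse-transcribe, PCR-amplify with 6-FAM-labelled primer extension and HpaI digestion; quantify fragments by capillary electrophoresis relative to DMSO.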

[3] = BSK_3C_SRB: Viability Assessment in the BioMAP Diversity Plus: 3C Assay (AID 2283023); conditions: primary human endothelial cells (HUVEC);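 further: fitted both ways against DMSO so a hit may be signal rise or drop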
How it was run: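 Absorbance at 560 nm of sulforhodamine B-stained (0.1%) total protein served as a cytotoxicity readout in human umbilical vein endothelial cells, 24 h after chemical treatment. Signal was fitted bidirectionally relative to DMSO.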

[4] = read-out: Matrix Metallopeptidase 1 (MMP1), MMP1 (gene 4312); experiment: BSK_BE3C_MMP1: BioMAP Diversity Plus: BE3C Assay for Matrix Metallopeptidase 1 (MMP1) Biomarker Activity (AID 2283024); conditions: primary human bronchial epithelial cells; actives raise or lower the signal
How it was run: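 ELISA measurement of MMP-1 after 24 h compound exposure of primary human bronchial epithelial cells. Changes in either direction fitted relative to DMSO; parallel SRB staining checked overt cytotoxicity.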

[5] = BSK_3C_Vis: BioMAP Diversity Plus: 3C Assay for Morphology Visualization (AID 2283025); conditions: primary human endothelial cells (HUVEC);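 further: fitted both ways so gain or loss versus DMSO counts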;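 on AC50: light microscopy image of cell morphology used as background control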
How it was run: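 Light-microscopy visualization of HUVEC cultures at 24 h post-treatment, with DMSO as baseline for bidirectional fitting.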

[6] = BSK_4H_SRB: Viability Assessment in the BioMAP Diversity Plus: 4H Assay (AID 2283027); conditions: primary human endothelial cells (HUVEC);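 further: cells exposed to compound for 24 h before staining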;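 on AC50: curves fitted both ways versus DMSO so AC50 may be loss or gain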
How it was run: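 Cytotoxicity read-out in primary human endothelial cells: after 24 h compound exposure, cells were TCA-fixed (10%), stained with 0.1% SRB and absorbance taken at 560 nm. Values fitted in both directions relative to DMSO.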

[7] = read-out: Thrombomodulin, THBD (gene 7056); experiment: BSK_3C_Thrombomodulin: BioMAP Diversity Plus: 3C Assay for Thrombomodulin Biomarker Activity (AID 2283029); conditions: primary human endothelial cells (HUVEC); actives raise or lower the signal
How it was run: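 ELISA measurement of thrombomodulin on HUVEC surface 24 h after chemical dosing; activity fitted in both directions relative to DMSO vehicle.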

[8] = read-out: Urokinase-type plasminogen activator receptor (uPAR), PLAUR (gene 5329); experiment: BSK_4H_uPAR: BioMAP Diversity Plus: 4H Assay for Urokinase-type plasminogen activator receptor (uPAR) Biomarker Activity (AID 2283030); conditions: primary human endothelial cells (HUVEC); actives raise or lower the signal
How it was run: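 Cell-surface uPAR ELISA signal, measured 24 h after dosing human umbilical vein endothelial cells, was analyzed with bidirectional fitting relative to DMSO. Parallel SRB staining of total protein tracked overt cytotoxicity.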

[9] = read-out: Vascular cell adhesion molecule 1 (VCAM1), VCAM1 (gene 7412); experiment: BSK_4H_VCAM1: BioMAP Diversity Plus: 4H Assay for Vascular cell adhesion molecule 1 (VCAM1) Biomarker Activity (AID 2283033); conditions: primary human endothelial cells (HUVEC); actives raise or lower the signal
How it was run: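 VCAM-1 ELISA read 24 h after chemical dosing of HUVEC in the BioMAP 4H system, with gain or loss of signal fitted relative to DMSO. Parallel SRB staining (560 nm) checked overt cytotoxicity.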

[10] = read-out: Interferon-gamma inducible Protein 10 (IP10), CXCL10 (gene 3627); experiment: BSK_BE3C_IP10: BioMAP Diversity Plus: BE3C Assay for Interferon-gamma inducible Protein 10 (IP10) Biomarker Activity (AID 2283034); conditions: primary human bronchial epithelial cells; actives raise or lower the signal
How it was run: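 IP-10 quantified by ELISA in human primary bronchial epithelial cell cultures at 24 hours post-dosing. Gain or loss of signal fitted relative to DMSO; parallel SRB staining assessed overt cytotoxicity.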

[11] = read-out: Monokine induced gamma interferon (MIG), CXCL9 (gene 4283); experiment: BSK_BE3C_MIG: BioMAP Diversity Plus: BE3C Assay for Monokine induced gamma interferon (MIG) Biomarker Activity (AID 2283035); conditions: primary human bronchial epithelial cells; actives raise or lower the signal
How it was run: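 ELISA quantified MIG after 24 h exposure of primary bronchial epithelial cultures, analysed in both directions relative to DMSO. Cytotoxicity tracked in parallel cultures by sulforhodamine B staining.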

[12] = read-out: Transforming growth factor beta 1 (TGFb1), TGFB1 (gene 7040); experiment: BSK_BE3C_TGFb1: BioMAP Diversity Plus: BE3C Assay for Transforming growth factor beta 1 (TGFb1) Biomarker Activity (AID 2283036;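 further: TGF-b1 protein level measured by ELISA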); conditions: primary human bronchial epithelial cells; actives raise or lower the signal
How it was run: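 ELISA readout of TGF-b1 from human lung bronchial epithelial primary cells, taken 24 h post-treatment. Gain or loss of signal fitted relative to DMSO baseline, with parallel SRB staining for overt cytotoxicity.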

[13] = read-out: Plasminogen activator inhibitor-1 (PAI1), SERPINE1 (gene 5054); experiment: BSK_BE3C_PAI1: BioMAP Diversity Plus: BE3C Assay for Plasminogen activator inhibitor-1 (PAI1) Biomarker Activity (AID 2283037); conditions: primary human bronchial epithelial cells; actives raise or lower the signal
How it was run: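 PAI-1 was measured by ELISA in human primary bronchial epithelial cultures 24 h after chemical dosing, with cytotoxicity checked by SRB total-protein staining in parallel cultures. Activity was fitted in both directions relative to DMSO.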

[14] = read-out: urokinase plasminogen activator (uPA), PLAU (gene 5328); experiment: BSK_BE3C_uPA: BioMAP Diversity Plus: BE3C Assay for urokinase plasminogen activator (uPA) Biomarker Activity (AID 2283038); conditions: primary human bronchial epithelial cells; actives raise or lower the signal
How it was run: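 Bronchial epithelial cells (human, primary); chemical 24 h; uPA by ELISA; bidirectional fit vs DMSO. SRB (0.1%, after 10% TCA fixation, 560 nm) in parallel cultures for cytotoxicity.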

[15] = read-out: Urokinase-type plasminogen activator receptor (uPAR), PLAUR (gene 5329); experiment: BSK_BE3C_uPAR: BioMAP Diversity Plus: BE3C Assay for Urokinase-type plasminogen activator receptor (uPAR) Biomarker Activity (AID 2283039); conditions: primary human bronchial epithelial cells; actives raise or lower the signal
How it was run: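 uPAR levels were measured by ELISA after 24 h compound treatment of primary human bronchial epithelial cells, fitted in both directions relative to DMSO. Parallel SRB staining served as the cytotoxicity read-out.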

[16] = read-out: Interleukin-6 (IL6), IL6 (gene 3569); experiment: BSK_CASM3C_IL6: BioMAP Diversity Plus: CASM3C Assay for Interleukin-6 (IL6) Biomarker Activity for (AID 2283040); conditions: primary human coronary artery smooth muscle cells; actives raise or lower the signal
[17] = read-out: Tissue plasminogen activator (tPA), PLAT (gene 5327); experiment: BSK_BE3C_tPA: BioMAP Diversity Plus: BE3C Assay for Tissue plasminogen activator (tPA) Biomarker Activity (AID 2283041); conditions: primary human bronchial epithelial cells; actives raise or lower the signal
How it was run: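 tPA measured by ELISA 24 h after dosing human primary bronchial epithelial cells (BE3C system). Changes in either direction were fitted against DMSO. Parallel cultures were stained with SRB to flag overt cytotoxicity.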

[18] = read-out: Interleukin-8 (IL8), CXCL8 (gene 3576); experiment: BSK_CASM3C_IL8: BioMAP Diversity Plus: CASM3C Assay for Interleukin-8 (IL8) Biomarker Activity (AID 2283042); conditions: primary human coronary artery smooth muscle cells; actives raise or lower the signal;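 further: IL-8 protein level quantified by ELISA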
[19] = read-out: Pselectin, SELP (gene 6403); experiment: BSK_4H_Pselectin: BioMAP Diversity Plus: 4H Assay for Pselectin Biomarker Activity (AID 2283026); conditions: primary human endothelial cells (HUVEC); actives raise or lower the signal
How it was run: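 ELISA of surface P-selectin on HUVEC, 24 h after dosing, with parallel SRB staining (0.1% after 10% TCA fixation, 560 nm) for overt cytotoxicity. Activity fitted in both directions relative to DMSO.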

[20] = BSK_BE3C_SRB: Viability Assessment in the BioMAP Diversity Plus: BE3C Assay (AID 2283028); conditions: primary human bronchial epithelial cells;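 on AC50: fitted both ways so AC50 may mark signal gain or loss versus DMSO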
How it was run: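 Cells (human bronchial epithelial, primary) are treated with chemicals, and after 24 h the parallel cultures are fixed in 10% TCA. These are then stained with 0.1% SRB and read at 560 nm. Gain or loss of signal is fitted relative to DMSO.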

Measured: AC50

Sequence of human Vitamin D Receptor (VDR), VDR (gene 7421) (P11473 whole entry, looked up, the tested form may be a part): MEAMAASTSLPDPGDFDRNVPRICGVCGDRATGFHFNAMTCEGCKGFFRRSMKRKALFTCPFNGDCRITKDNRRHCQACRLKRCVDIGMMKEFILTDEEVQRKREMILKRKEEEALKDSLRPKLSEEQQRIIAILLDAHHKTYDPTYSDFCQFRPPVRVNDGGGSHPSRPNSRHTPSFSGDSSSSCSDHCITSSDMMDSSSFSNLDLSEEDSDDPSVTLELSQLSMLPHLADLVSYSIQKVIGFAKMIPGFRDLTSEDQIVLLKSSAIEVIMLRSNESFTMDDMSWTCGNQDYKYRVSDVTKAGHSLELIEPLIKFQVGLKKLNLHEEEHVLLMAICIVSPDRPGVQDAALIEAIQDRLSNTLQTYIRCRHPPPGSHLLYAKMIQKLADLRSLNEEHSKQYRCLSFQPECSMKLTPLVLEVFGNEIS

COCc1c(C(C)C)nc(C(C)C)c(/C=C/[C@@H](O)C[C@@H](O)CC(=O)O)c1-c1ccc(F)cc1
active: [3] 0.0434 µM | [5] 0.00941 µM | [6] 0.0192 µM | [8] 0.456 µM | [18] 0.0375 µM
not listed: [19] | [20]
inactive: all other assays above

C/C=C\C/C=C/CCCCCCCCOC(C)=O
active: [19] 20 µM | [6] 12.7 µM | [9] 29.3 µM | [10] 20 µM
inactive: all other assays above

O=C(Cl)c1cc(C(=O)Cl)cc(C(=O)Cl)c1
inactive: [7] | [12]
active: [1] 29.3 µM | [3] 20 µM | [4] 20 µM | [5] 12.5 µM | [19] 11.6 µM | [6] 26.8 µM | [20] 29.1 µM | [8] 20 µM | [9] 14.8 µM | [10] 30.4 µM | [11] 39.1 µM | [13] 26.7 µM | [14] 20 µM | [15] 24.4 µM | [16] 26.1 µM | [17] 31.8 µM | [18] 30.3 µM

C=CC=CC=CCCCCC
active: [10] 5 µM
not listed: [2]
inactive: all other assays above

CCCCC/C=C\C/C=C\CCCCCCCC(=O)OC
active: [1] 31.4 µM | [5] 37.5 µM | [19] 20 µM | [6] 20 µM | [9] 36.2 µM | [10] 24.9 µM | [11] 38.5 µM | [16] 20 µM
not listed: [2]
inactive: all other assays above

O=C1CCCN1CCO
not listed: [5] | [12]
inactive: all other assays above
